Rows were chosen to be rich in hits. Some 3.5% of all compounds tested hit in one or more screens of this group.
TEAD-YAP inh: TEAD-YAP interaction inhibition. HEK-TIYL cells, TEAD-Gal4/YAP UAS-luciferase luminescence. inhibition, % at 9.12 µM. 1.4% of 640,000 active; in the data active = inhibition above about 32%;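 note: 0% = median of test compound wells and 100% = reference inhibitor wells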
FBW7 act: activators of human E3 ligase FBW7. Q969H0. AlphaScreen FBW7–phospho-cyclin E peptide binding, activator screen. normalized activity (activation), % at 26.1 µM. 0.13% of 650,000 active. AID 1259310; in the data active = normalized activity above about 1.9%;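 note: purified mutant Fbw7 with reduced substrate affinity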
GPR151 ag: activators of human GPR151 | activation, % at 11.2 µM | Q8TDV0 | PathHunter beta-arrestin GPR151 cells, luminescence | 1% of 650,000 active; in the data active = activation above about 4.9%;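 note: 0% = median of compound wells and 100% = cells with positive control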
Target sequence (Q8TDV0 whole entry, looked up): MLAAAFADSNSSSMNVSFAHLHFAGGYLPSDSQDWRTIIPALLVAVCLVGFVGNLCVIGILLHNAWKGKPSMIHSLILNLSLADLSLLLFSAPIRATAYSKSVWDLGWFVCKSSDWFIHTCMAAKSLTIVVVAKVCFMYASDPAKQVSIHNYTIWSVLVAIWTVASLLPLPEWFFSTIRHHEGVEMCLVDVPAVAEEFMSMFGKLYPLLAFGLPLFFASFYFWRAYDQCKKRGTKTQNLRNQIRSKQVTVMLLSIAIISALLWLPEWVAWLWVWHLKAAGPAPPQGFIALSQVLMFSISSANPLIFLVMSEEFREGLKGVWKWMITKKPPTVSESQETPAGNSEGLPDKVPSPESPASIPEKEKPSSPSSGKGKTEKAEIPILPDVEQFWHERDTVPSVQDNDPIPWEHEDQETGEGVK
MITF primary: inhibitors of human MITF | O75030 | AlphaScreen MITF homodimerization, bead proximity signal | inhibition, % at 2.6 µM | 0.91% of 650,000 active | AID 1259374; in the data active = inhibition above about 50%;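 note: 0% = vehicle wells with protein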
Numbers without * were called inactive.

SMILES	TEAD-YAP inh	FBW7 act	GPR151 ag	MITF primary
CCCCn1c(SCC(=O)/C(C#N)=C(\C)N)nc2cc(C(=O)OC)ccc2c1=O	4.7	0.0	-0.8	-1.3
Cc1ccc(-c2c[n+]3c(n2-c2ccccc2)SCC3)cc1	55.7*	-0.1	1.3	-12.2
COc1ccc(C(=O)N2CCN(CCNC(=O)C(=O)Nc3ccccc3)CC2)cc1	-10.5	-0.1	-1.4	-14.9
CCn1c(SCC(=O)Nc2ccc(C)c(Cl)c2)nc2c1c(=O)n(C)c(=O)n2C	3.3	1.9*	1.4	10.3
O=[N+]([O-])c1ccc(-c2nsc3c(N4CCN(Cc5cccnc5)CC4)ncnc23)cc1	-13.6	-0.1	-0.4	13.3
Cc1cccc(N(C)c2ccnc3c(-c4cccc(CO)c4)cnn23)c1	76.4*	-0.1	0.5	-3.6
Cc1ccc(CCC(=O)Nc2ncc(Cc3ccccc3F)s2)o1	50.8*	0.0	0.0	8.9
Cc1csc(NC(=O)C2(c3cccs3)CCOCC2)n1	7.5	0.0	1.0	21.8
COC(=O)C1=C(C)N(c2ccc(Cl)c(Cl)c2)C(=O)C1	35.5*	-0.2	0.5	-14.2
COc1ccc(OC)c(NC(=O)c2ccc(C)cc2)c1	-9.2	-0.1	-0.4	-1.9
N=c1sc2c(n1CC(=O)c1ccccc1)CCCC2	91.0*	0.2	-11.0	-9.9
O=C(Nc1cccc(-c2nc3ccc(NC(=O)c4cccnc4)cc3o2)c1)c1cccnc1	41.4*	0.0	2.1	5.0
CC(C)(C)c1ccc(C(=O)Nc2ccc3oc(-c4ccc(C(C)(C)C)cc4)nc3c2)cc1	-6.9	0.1	1.2	8.6
CCc1ccc(/C=C/c2c([N+](=O)[O-])c(=O)n(C)c(=O)n2C)cc1	44.3*	-0.1	0.3	3.8
O=C(COc1ccc(CO)cc1Cl)Nc1ccccc1	49.4*	0.7	-2.7	9.8
Cn1nnnc1Sc1ccc([N+](=O)[O-])c2cnccc12	35.2*	0.0	-0.1	-9.3
CCCCC(=O)OCCCN1C(=O)c2cccc3c(N4CCCCC4)ccc(c23)C1=O	-0.4	0.0	0.6	-1.7
c1ccc(N2CCN(c3ccnc4c(-c5ccc6c(c5)OCO6)cnn34)CC2)nc1	3.1	0.7	-0.3	20.7
O=C(COC(=O)c1cccc(N2C(=O)c3ccccc3C2=O)c1)c1ccccc1	-27.6	0.1	2.2	5.0
CCOC(=O)C1=C(CN2CCCC2)NC(=O)NC1c1cccs1 (stereo not drawn)	3.6	0.7	-0.8	4.2
CC1(C)CC(=O)C=C(NNC(=O)/C(=C/c2ccccc2)CCO)C1	11.4	1.9*	0.6	10.7
CC[C@@]1([C@@H]2O[C@@H]([C@H]3O[C@@](O)(CO)[C@H](C)C[C@@H]3C)C[C@@H]2C)CC[C@H]([C@]2(C)CC[C@]3(C[C@H](O)[C@@H](C)[C@@H]([C@@H](C)[C@@H](OC)[C@H](C)C(=O)O)O3)O2)O1	78.7*	0.5	0.1	16.4
c1cc(-n2cnc3c(NC4CC4)nc(N4CCOCC4)nc32)cs1	56.1*	0.0	-0.8	-1.0
COC(=O)c1ccc(Nc2nccc(-c3ccccc3)n2)cc1	-21.9	-0.1	-2.1	5.9
CN(C)c1c2c(c(C#N)c3nc4ccccc4n13)CCC2	3.3	0.1	-0.8	-18.0
SMILES	TEAD-YAP inh	FBW7 act	GPR151 ag	MITF primary
COc1cc([N+](=O)[O-])cc(/C=N/NC(=O)c2ccc(F)cc2)c1O	54.2*	-0.8	-0.1	63.1*
CCC(=O)N1CCc2nc3ccccn3c(=O)c2C1	-5.1	-0.1	-0.8	-4.8
CCCSc1nnc2c(n1)OC(/C=C/c1ccccc1)Nc1ccccc1-2 (stereo not drawn)	-21.5	-0.1	-0.7	8.5
COc1cccc(OC)c1C(=O)N(CC(C)C)c1nnc(-c2cccnc2)s1	-8.0	0.2	-0.7	-14.8
CCN(C(=O)c1coc(=O)c2ccccc12)c1cccc(Cl)c1	39.4*	-0.1	0.0	6.3
COc1cccc(-c2nc3sc4c(c3c(=O)n2Cc2ccccc2F)CCCC4)c1	32.3*	0.2	-0.7	6.3
O=C(CN(Cc1ccco1)C(=O)c1cc2ccccc2oc1=O)Nc1ccccc1	2.0	-0.1	0.2	0.1
O=C(Cn1ncc2ccccc21)Nc1ccc(Br)cn1	38.1*	0.0	0.4	5.2
Cc1cc2nc(-c3ccc(N)cc3)oc2cc1C	83.4*	-0.2	-7.7	1.5
COc1ccc(CNC(=O)c2ccc(Sc3ccc(Br)cc3)c([N+](=O)[O-])c2)cc1	3.9	0.0	-0.8	0.9
CC(=O)N1CCC(C(=O)N(C)C(c2ccccc2C)c2ncccc2C)CC1 (stereo not drawn)	1.9	0.2	0.1	-14.2
O=C(CSc1nnc2c(n1)[nH]c1ccc(S(=O)(=O)N3CCCCC3)cc12)Nc1ccccc1C(F)(F)F	-1.8	0.0	-1.4	7.6
OCc1ccc(OCc2cccc3ccccc23)cc1	-16.2	0.1	3.1	8.1
Cn1c(=O)c2c(nc(N3CCOCC3)n2CCN2CCOCC2)n(C)c1=O	-1.3	0.8	-0.6	12.0
CCOc1ccc(-c2cnc3ccccc3n2)cc1	75.3*	0.2	-5.3	8.1
CCOc1ccc(NC(=O)CSc2nc(O)cc(=O)n2-c2ccc(F)cc2)cc1	4.5	0.2	0.4	-21.4
COc1cc(/C=C2\SC(N3CCCCC3)=NC2=O)ccc1O	49.9*	-0.1	0.8	1.4
CN(C)c1ccc(NC2=CC(=O)N(CCc3ccccc3)C2=O)cc1	3.1	-0.2	1.7	2.1
Cc1sc(NC(=O)CN(C(=O)c2ccccc2)C2CCCCC2)c(C(N)=O)c1C	36.5*	0.1	-0.7	10.5
CC(C)CC1c2[nH]c3ccccc3c2CCN1C(=O)c1csnn1 (stereo not drawn)	39.8*	0.3	0.8	4.2
CC(C)n1cnc2c(NCc3nc4ccccc4[nH]3)nc(-c3ccc(C(=O)N4CCN(C)CC4)cc3)nc21	65.4*	0.4	-1.2	6.8
CC(C)c1ccccc1OCC(=O)Nc1nccs1	4.1	-0.1	-0.7	-1.5
C=CCNc1nc(Nc2ccc(Cl)cc2C)c2cnn(C)c2n1	10.2	-0.2	0.7	4.1
Cc1ccc(NC(=O)CSc2nnc(-c3cccnc3)s2)cc1	-3.5	0.0	1.9	7.7
COCCNc1ccc2ncc(-c3cccc(CO)c3)n2n1	32.6*	0.0	0.2	-16.7
SMILES	TEAD-YAP inh	FBW7 act	GPR151 ag	MITF primary
O=C(NC1CCN(Cc2ccccc2)CC1)c1ccc2cncc(-c3ccccc3)c2n1	65.2*	-0.2	1.3	16.2
Oc1ccc(C2=Nn3c(nnc3-c3cccc(F)c3)SC2)cc1O	60.5*	-0.5	-0.9	2.3
Cc1oc2cc(OS(C)(=O)=O)ccc2c(=O)c1-c1ccc(Br)cc1	34.0*	0.0	3.2	0.8
CC(=O)C1Oc2ccccc2OC1(C)O (stereo not drawn)	2.2	0.4	-0.3	16.3
CN(C)CCNc1nc2ccccc2n2c1nc1ccccc12	65.0*	0.0	1.0	3.5
COc1cc(Nc2nc3c(NCCO)ncnc3n2C(C)C)cc(OC)c1OC	-19.9	0.4	0.7	19.6
Cc1ccc(CNC2CCN(Cc3ccccc3)CC2)o1	1.1	-0.1	0.0	22.9
Cc1ccc(C)c(NC(=O)CSc2ccc(-c3cccnc3)nn2)c1	-12.5	0.0	-1.1	-13.7
CC(C)(C)c1ccc(/C=C2\SC(N3CCOCC3)=NC2=O)cc1	0.0	0.3	0.3	-3.8
c1cncc(Nc2nc(NC3CC3)c3ncn(-c4ccsc4)c3n2)c1	10.8	-0.1	1.5	5.3
